Unmarked numbers belong to inactive results.
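Also: TDF is a line of transformed human dermal fibroblasts of mesenchymal origin.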

The experiment relates to HCC1569. The experiment in a line: H1.0 immunofluorescence intensity relative to DMSO (% of DMSO); higher = stronger H1.0 induction, active = 140 or more. The following applies: concentration: 10 µM; 24 h. The procedure, abridged:
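Cells were seeded at 800 per well in 384-well plates with RPMI containing 10% FBS; both HCC1569 and TDF lines were used. Compounds were added at 10 µM for 24 h at 37 °C, in triplicate, before fixation in 3.7% formaldehyde and staining with a rabbit anti-H1.0 antibody, an AlexaFluor 647 secondary and DAPI. H1.0 nuclear intensity or cell number is reported as percent of the plate control using the median of replicates, and HCC1569 values were smoothed for positional effects.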
As for `CCC(CO)NC(=O)C1C=C2c3cccc4c3c(cn4C)CC2N(C)C1.O=C(O)C=CC(=O)O` (stereo not given) [Methysergide maleate], the H1.0 immunofluorescence intensity was 97. As for `COc1cc2c3cc1Oc1c(OO)c(OC)cc4c1C(Cc1ccc(cc1)Oc1cc(ccc1O)CC3N(C)CC2)N(C)CC4.O=S(=O)(O)O` (stereo not given) [Oxyacanthine sulfate], the H1.0 immunofluorescence intensity is 148 (active). With `CNCCc1c[nH]c2ccc(O)cc12.O=C(O)C(=O)O` [N-omega-Methyl-5-hydroxytryptamine oxalate salt], the H1.0 immunofluorescence intensity was 96.1. Regarding `CC1CC(C)C(=O)C(C(O)CC2CC(=O)NC(=O)C2)C1` (stereo not given) [Cycloheximide], the H1.0 immunofluorescence intensity is 139. For `CCN(C)C(=O)Oc1cccc([C@H](C)N(C)C)c1.O=C(O)C(O)C(O)C(=O)O`, the H1.0 immunofluorescence intensity is 96.1. The result for `CCCN(CCC)C1CCc2c(F)ccc(O)c2C1.Cl` (stereo not drawn) [S(-)-UH-301 hydrochloride] reads 96.3. The same measure for `COc1cc(C(=O)OC2CC3CCC(C2)N3C)ccc1O` (stereo not given) [Fillalbin]: 94.5; for `OCC1CCCN2CCCCC12` (stereo not given) [Lupinine]: 84.3. Consider `C[N+]1(C)CCc2cc3c(cc2C1C1OC(=O)c2c1ccc1c2OCO1)OCO3.[Br-]` (single isomer, unassigned; (-)) [(-)-Bicuculline methbromide, 1(S), 9(R)], for which the H1.0 immunofluorescence intensity is 96.4. The same measure for `CN1C2CCC1CC(OC(=O)C(CO)c1ccccc1)C2` (stereo not given) [Hyoscyamine]: 94.8; for `COc1cc(C2c3cc4c(cc3C(O)C3COC(=O)C23)OCO4)cc(OC)c1OC` (stereo not given) [Picropodophyllin]: 128; for `CN1C2CCCC1CC(=O)C2.Cl`: 94.5. The same measure for `CCCCCCCCCCCCCCC(Br)C(=O)O` (stereo not given) [2-bromohexadecanoic acid]: 94.5; for `COc1ccc2c(c1OC)C(=O)OC2C1c2cc3c(cc2CCN1C)OCO3` (stereo not given): 95.3. In the case of `C=CCN1CCC23c4c5ccc(O)c4OC2C(=O)CCC3(O)C1C5.Cl` (stereo not given) [Naloxone hydrochloride], the H1.0 immunofluorescence intensity was 90.6. The result for `NC(=S)NN=Cc1coc2ccccc2c1=O.[Cl][Cu][Cl]` reads 100; that for `NCCN(CCN)N(O)N=O` [1,1-bis(2-aminoethyl)-2-hydroxy-3-oxotriazane], 95; that for `CN(C)C(=O)Oc1ccc[n+](C)c1.[Br-]` [Pyridostigmine bromide], 108.

Regarding `Cl.N[C@@H](CCl)C(=O)O` [beta-Chloro-L-alanine hydrochloride], the H1.0 immunofluorescence intensity is 91.9. Regarding `Cc1ccc(S(=O)(=O)NC(CCCCN)C(=O)CCl)cc1.Cl` [Na-p-Tosyl-L-lysine chloromethyl ketone hydrochloride], the H1.0 immunofluorescence intensity was 101.

On to `CCCCc1ccc(C(=O)O)nc1` [Fusaric acid], for which the H1.0 immunofluorescence intensity was 88.6.

Take `Br.C=CCN1CCc2cccc3c2C1Cc1ccc(O)c(O)c1-3` (stereo not drawn) [R(-)-N-Allylnorapomorphine hydrobromide]: the H1.0 immunofluorescence intensity is 110.

Turning to `Cc1cc(O)c2c(=O)c3c(O)cc(O)c4c5c(O)cc(O)c6c(=O)c7c(O)cc(C)c8c1c2c(c34)c(c78)c65` [Hypericin], the H1.0 immunofluorescence intensity is 94.4. Regarding `Cl.O=C(OC1CCN(CCCl)CC1)C(c1ccccc1)c1ccccc1` [4-Diphenylacetoxy-N-(2-chloroethyl)piperidine hydrochloride], the H1.0 immunofluorescence intensity was 87.6. The result for `CC(N)C(=O)OC(C)(C)Cc1ccc(Cl)cc1.Cl` (stereo not given) [Alaproclate hydrochloride] reads 88.6; that for `CC1CCC2C(C)C3C(CC4C5CCC6CC(O)CCC6(C)C5CCC43C)N2C1` (stereo not given) [Demissidine], 92.6. In the case of `Cl.O=C(N[C@H]1CN2CCC1CC2)c1c[nH]c2ccsc2c1=O`, the H1.0 immunofluorescence intensity is 107.

For `C#C[C@]1(O)CC[C@H]2[C@@H]3CC[C@H]4Cc5nc6nc7ccccc7n6cc5C[C@]4(C)[C@H]3CC[C@@]21C`, the H1.0 immunofluorescence intensity was 145 (active). The result for `CN1CC(C(=O)NC2(C)OC3(O)C4CCCN4C(=O)C(Cc4ccccc4)N3C2=O)CC2c3cccc4[nH]cc(c34)CC21.CS(=O)(=O)O` (stereo not given) [Dihydroergotamine mesylate] reads 105; that for `O=[N+]([O-])c1cc(O)c(O)c([N+](=O)[O-])c1` [3,5-Dinitrocatechol], 97.9.
